ABHD5-PLIN5 inh = blocks binding of human ABHD5 to perilipin-5; Q00G26+Q8WTS1; Split G. princeps luciferase complementation, luminescence, 4 h; inhibition, % at 4 µM; 360,000 compounds, 0.78% hits; AID 602281;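 active = inhibition above the mean inhibition across every tested compound plus 3 SD, cut at about 22% in these data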
TLR9-MyD88 block = blocks human TLR9 binding to MyD88 | Q9NR96+Q99836 | AID 504734 | CHO BLA complementation TLR9-MyD88, CCF4 FRET ratio | 340,000 compounds, 0.21% hits | inhibition, % at 4.98 µM;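 active = inhibition above the mean over all tested compounds plus 3 SD, cut at about 21% in these data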
TLR4 MyD88 comp = TLR4-MyD88 interaction inhibition in cells; O00206+Q99836; HeLa CL3-4 TLR4/MyD88 BLA complementation, FRET ratio; inhibition, % at 8.4 µM; 200,000 compounds, 0.18% hits; in the data active = inhibition above about 25%
B2AR ag = agonists of human beta-2 adrenergic receptor inducing internalization | 340,000 compounds, 0.43% hits | Am2.2-beta2AR cells, FAP receptor internalization, flow cytometry | AID 504454 | response, % (concentration not given with the values) | P07550;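 active = response above a set limit, near 3 SD of response in nonfluorescent compounds, cut at about 42% in these data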
NTR1 ag = NTR1 (human) agonism; P30989; NTR1-U2OS beta-arrestin-GFP spot imaging, agonist mode; activation, % at 20 µM; 330,000 compounds, 0.17% hits;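 active = activation at or above 40% of the spot to cytoplasm intensity ratio, with at least 20 cells analyzed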
Target sequence (P30989 whole entry, looked up): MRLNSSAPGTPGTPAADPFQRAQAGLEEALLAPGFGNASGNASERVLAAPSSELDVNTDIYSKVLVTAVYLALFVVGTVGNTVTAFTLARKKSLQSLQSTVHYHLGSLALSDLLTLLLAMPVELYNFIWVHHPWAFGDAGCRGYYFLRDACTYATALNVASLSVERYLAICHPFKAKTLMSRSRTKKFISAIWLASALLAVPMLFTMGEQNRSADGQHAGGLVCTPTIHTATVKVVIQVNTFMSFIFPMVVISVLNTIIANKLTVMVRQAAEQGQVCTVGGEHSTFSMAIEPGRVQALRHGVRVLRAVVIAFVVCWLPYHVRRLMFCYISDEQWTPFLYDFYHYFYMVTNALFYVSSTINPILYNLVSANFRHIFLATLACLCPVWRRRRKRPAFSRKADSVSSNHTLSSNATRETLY
NOD2 RIPK2 PPI = inhibitors of human NOD2-RIPK2 interaction | O43353 | CHO BLA complementation NOD2-RIPK2, CCF4 ratio | inhibition, % at 4.98 µM | 360,000 compounds, 0.38% hits | AID 624267; in the data active = inhibition above about 21%
NOD2 RIPK2 conf = NOD2-RIPK2 interaction inhibition confirmed. shares compounds with NOD2 RIPK2 PPI. CHO cells, NOD2-RIPK2 BLA complementation, CCF4 FRET. 1,200 compounds, 70% hits. AID 624370. inhibition, % at 4.98 µM;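 active = mean inhibition across replicates above a set limit taken from the earlier primary screen, cut at about 21% in these data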
NOD2 BLA counter = hits BLA reporter in NOD2-RIPK2 inhibitor counterscreen; shares compounds with NOD2 RIPK2 PPI; CHO BLA reporter, CCF4 FRET ratio; inhibition, % at 4.98 µM; 1,200 compounds, 57% hits; AID 624371;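 active = mean inhibition above the low-control mean inhibition plus three low-control SD, cut at about 11% in these data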
Of the large screens only hits and unclear results are named; the others gave an inactive call (follow-up assays come after a bar, where shown). The list is not random: actives were taken first. Their share in the collection is about 1.5%.

CCCCNC(=O)C(NC(=O)c1cnc(C)cn1)C(=O)c1ccccc1 (centres undefined)	none (no result: TLR9-MyD88 block, TLR4 MyD88 comp, B2AR ag, NTR1 ag)
COc1ccc(-c2nc(NC(=O)c3c(C)noc3C)sc2C)cc1	none (no result: TLR4 MyD88 comp)
CCOc1ccc(/C=C(\C#N)C(=O)c2c(C)[nH]c3ccccc23)cc1OC	NOD2 RIPK2 PPI 22 | NOD2 RIPK2 conf inactive | NOD2 BLA counter inactive
C[C@@H]1CN(S(=O)(=O)C(C)(C)C)[C@H](CCO)/C1=C\c1ccccc1	none (no result: TLR4 MyD88 comp, NTR1 ag)
COc1nn(-c2ccccc2)c(=O)c(Cl)c1Cl	NOD2 RIPK2 PPI 27 (no result: TLR4 MyD88 comp) | NOD2 RIPK2 conf 27 | NOD2 BLA counter inactive
CCCS(=O)(=O)NC(=O)C1(C)CCCN(C(=O)C2(c3ccc(Cl)cc3)CCCC2)C1 (centres undefined)	none (no result: TLR9-MyD88 block, TLR4 MyD88 comp, B2AR ag, NTR1 ag)
CCOc1cc(N(CC)CC)ccc1/C=C(/C#N)c1nc2ccccc2[nH]1	none
Cc1ccc(C(=O)N/C(=C\c2ccc(-c3cc(Cl)ccc3Cl)o2)C(=O)NCc2cccnc2)cc1	none
N#Cc1ccc(C(=O)N2CCC3CC2c2cc(-c4ccc(F)cc4)ccc23)cc1 (centres undefined)	none (no result: TLR4 MyD88 comp, NTR1 ag)
CC1(C(=O)NS(=O)(=O)c2ccccc2OC(F)(F)F)CCN1C(=O)Cc1ccccc1 (centres undefined)	none (no result: TLR9-MyD88 block, TLR4 MyD88 comp, B2AR ag, NTR1 ag)
Cc1ccccc1NC(=S)NCc1ccc2c(c1)OCO2	NOD2 RIPK2 PPI 39 | NOD2 RIPK2 conf inactive | NOD2 BLA counter inactive
O=c1oc2ccccc2cc1-c1nnc(NCc2ccco2)s1	NOD2 RIPK2 PPI 35 | NOD2 RIPK2 conf 36 | NOD2 BLA counter 41
CCCS(=O)(=O)NC(=O)C1(C)CCCN(C(=O)c2ccc3c(c2)OCO3)C1 (centres undefined)	none (no result: TLR9-MyD88 block, TLR4 MyD88 comp, B2AR ag, NTR1 ag)
CCc1sc(N2C(=O)C3C4CCC(C4=C(C)C)C3C2=O)nc1-c1ccccc1 (centres undefined)	NOD2 RIPK2 PPI 71 | NOD2 RIPK2 conf inactive | NOD2 BLA counter inactive
COc1cc(CCN(C(C)=O)C2C(=O)Nc3ccccc3N=C2c2ccc3c(c2)OCO3)cc(OC)c1 (centres undefined)	none (no result: TLR9-MyD88 block, TLR4 MyD88 comp, B2AR ag, NTR1 ag)
COc1ccccc1N1C(=O)CC(N2CCN(c3ccc([N+](=O)[O-])cc3)CC2)C1=O (centres undefined)	NOD2 RIPK2 PPI 22 (no result: TLR4 MyD88 comp) | NOD2 RIPK2 conf inactive | NOD2 BLA counter inactive
O=C(Cn1ncc(Cl)c(Cl)c1=O)NCC1CCCCC1	B2AR ag 60, NOD2 RIPK2 PPI 21 (no result: NTR1 ag) | NOD2 RIPK2 conf 29 | NOD2 BLA counter inactive
CCOc1ccc(CNC(=O)CCc2cn(C)c3ccccc23)cc1OC	NOD2 RIPK2 PPI 37 | NOD2 RIPK2 conf inactive | NOD2 BLA counter inactive
CC(C)Cn1cnc2c(SCCc3ccccc3)nc(N)nc21	none (no result: TLR4 MyD88 comp, NTR1 ag)
CN1CC(O)(C(O)C(O)C(O)CO)SC1=S (centres undefined)	none (no result: TLR4 MyD88 comp, B2AR ag, NTR1 ag)
Cc1cc(NC(=O)CSc2nc3cc(C(=O)NCCCOC(C)C)ccc3c(=O)n2Cc2ccco2)no1	NOD2 RIPK2 PPI 30 | NOD2 RIPK2 conf inactive | NOD2 BLA counter inactive
Clc1nc2c(-c3ccccc3)nnn2c2ccccc12	NOD2 RIPK2 PPI 24 (no result: TLR4 MyD88 comp) | NOD2 RIPK2 conf 80 | NOD2 BLA counter 62
CC(CCc1ccc(O)cc1)NC(c1ccccc1)c1ccc(Cl)cc1 (centres undefined)	none (no result: TLR4 MyD88 comp)
Cc1ccc(NC(=O)Cn2ncc(Cl)c(Cl)c2=O)cc1S(=O)(=O)N1CCCCC1	NOD2 RIPK2 PPI 34 (no result: TLR4 MyD88 comp) | NOD2 RIPK2 conf 43 | NOD2 BLA counter 10
O=C(C#Cc1cccc([N+](=O)[O-])c1)c1ccccc1	ABHD5-PLIN5 inh 30, B2AR ag 88, NOD2 RIPK2 PPI 27 | NOD2 RIPK2 conf 77 | NOD2 BLA counter 17
COc1ccc2c(c1OC)c(=O)n1c3ccc(OC(C)C(=O)NCCCN4CCOCC4)cc3c3ccnc2c31 (centres undefined)	NOD2 RIPK2 PPI 21 (no result: TLR4 MyD88 comp) | NOD2 RIPK2 conf inactive | NOD2 BLA counter inactive
COCCNC(=O)C1CCCN(Cc2ccccc2-c2ccccc2)CC1 (centres undefined)	none (no result: TLR9-MyD88 block, TLR4 MyD88 comp, B2AR ag, NTR1 ag)
Cc1c(C)c2ccc(OCC(=O)NCCc3c[nH]c4ccccc34)cc2oc1=O	none (no result: TLR9-MyD88 block, TLR4 MyD88 comp, B2AR ag, NTR1 ag)

Screens as filed in PubChem BioAssay.
